Screens as filed in PubChem BioAssay.
Compounds with a hit are over-represented: about 2.2% of the library has one in this group of screens.
HSP90 inh – blocks HSP90-mediated luciferase refolding in reticulocyte lysate | Rabbit reticulocyte lysate, luciferase refolding luminescence, 3 h | inhibition, % at 5.6 µM | hit rate 0.91% among 290,000 | AID 1789;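 active means inhibition above the screen-wide mean plus 3 SD, computed separately per campaign, cut at about 16% in these data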;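 further: 0% = DMSO wells and 100% = 60 µM geldanamycin wells; inhibitors lower the luminescence because luciferase stays unfolded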
LGR2 inh – blocks bursicon-induced cAMP signaling via Drosophila LGR2. HEK293 LGR2, CRE-luciferase, bursicon-stimulated, 4 h. inhibition, % at 9.99 µM. hit rate 0.35% among 380,000. AID 720647;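 active means drop in luminescence signal, shown as inhibition above about 50% in the replicate tests, limit read from the data, passing the limit was not always enough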;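 further: agonist challenge used bursicon conditioned medium at about half maximal strength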
TROY signal inh – inhibitors of TROY-dependent NF-kB signaling. Q293 LMP1-TROYcd NF-kB luciferase reporter, 4 h. inhibition, % at 10 µM. hit rate 0.98% among 360,000. AID 1347056;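 active means compounds whose plate-normalised and pattern-corrected inhibition of the luciferase reporter signal at the single screening dose is 50% or more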
TWEAK Fn14 block – inhibitors of TWEAK-Fn14 interaction signaling. TWEAK-stimulated Fn14 reporter cells, luciferase luminescence, 8 h. inhibition, % at 10 µM. hit rate 2% among 360,000. AID 1159606; in the data active means inhibition above about 50%
Starred values were filed as active, the others as inactive; ? = inconclusive; / = not tested or not shown; ! = not confirmed by another sample.

SMILES	HSP90 inh	LGR2 inh	TROY signal inh	TWEAK Fn14 block
Cn1c(=O)c2c(nc(Oc3ccc4ccccc4c3)n2C)n(C)c1=O	2	21	26	51*
COc1ccccc1-c1cn(CC[C@H]2CC[C@@H](NC(=O)C3CCCC3)[C@@H](CO)O2)nn1	/	25	/	/
CC(C)NC(=O)N[C@@H]1C=C[C@H](CC(=O)O)O[C@@H]1CO	/	-8	/	/
O=C(/C=C/c1ccc2c(c1)OCO2)Nc1nncs1	2	-45	-23	10
CCNC(=O)C[C@H]1CC[C@H]2[C@@H](COc3ccc(NC(=O)Cc4ccccc4)cc3C(=O)N2C)O1	/	10	/	/
COC(=O)c1cccc(NC(=O)c2ccc(S(=O)(=O)N(C)c3ccccc3OC)cc2)c1	/	?	32	33
CC(=O)n1cc(N(C(=O)CCl)c2ccc(Cl)cc2)c2ccccc21	3	/	-41	64*
CC=Cc1ccc2n(c1=O)C[C@@H]1[C@@H](CO)[C@H](C(=O)NCC3CCCCC3)N(C(C)=O)[C@H]21 (mixture of isomers)	/	-5	/	/
C[C@H](CO)N1C[C@H](C)[C@H](CN(C)C(=O)Nc2ccc(C(F)(F)F)cc2)OCCCC[C@H](C)Oc2ccc(NC(=O)NC3CCCCC3)cc2C1=O	/	55*	/	/
NC(=O)c1ccc(-c2noc(-c3cccc(Cl)c3)n2)cc1	/	-21	-64	-22
Cc1ccc(-c2nnc(N3CCN(C(=O)COc4cccc(C)c4)CC3)c3ccccc23)cc1	8	/	35	-12
COc1ccc(OC)c(CC(=O)Nc2ccc3c(c2)CCC3)c1	-1	18	8	-1
CCN1[C@@H]2c3ccc(C4=CCCC4)c(=O)n3C[C@H]1[C@H](CO)[C@H]2C(=O)NCc1ccccn1	/	5	/	/
Cc1ccc(S(=O)(=O)N(C(=O)c2ccncc2)c2ccc3oc4c(c3c2)CCCC4)cc1[N+](=O)[O-]	-1	-2	54*	30
C=C1C(=O)[C@]23C[C@H]1CCC2[C@@]1(C)C(C[C@@H]3O)[C@](C)(C(=O)OC)CC[C@@H]1O (stereo not given in full)	/	69*	59*	98*
CC1CCc2nc(NC(=O)c3ccc(S(=O)(=O)N4CCCc5ccccc54)cc3)sc2C1 (stereo not given)	-1	/	9	55*
C[C@H]1CCCCO[C@H](CN(C)S(=O)(=O)c2ccc(Cl)cc2)[C@@H](C)CN([C@@H](C)CO)C(=O)c2cc(NS(=O)(=O)c3ccccc3)ccc2O1	/	-5	/	/
NC(=O)CSc1nnc2sc3ccccc3n12	-1	/	/	85*
Cc1ccc(-c2cnc3c(Cl)c(C)nn3c2)cc1	6	57*	10	75*
O=C(C1CCC1)N1CC[C@@H]2[C@H](CO)Nc3ccc(Br)cc3[C@@H]21	/	1	/	/
COc1cc(/C=N/NC(=O)c2cc(-c3ccc4c(c3)OCO4)n[nH]2)ccc1O	2	-22	-15	51*
CC(=O)N(CN1C(=O)CCC1=O)c1ccc(Cl)c(Cl)c1	-3	-51	58*	73*
COc1ccc(/C=C2\SC(=S)N(CCCC(=O)Nc3ccccn3)C2=O)cc1OC	5	6	24	52*
COc1cccc(/C=C/C(=O)OCC(=O)c2ccccc2)c1OC	/	-63	51*	65*
COc1ccc(N(C(=O)c2ccco2)S(=O)(=O)c2cc(Cl)c(Cl)cc2Cl)cc1	10	/	54*	25
SMILES	HSP90 inh	LGR2 inh	TROY signal inh	TWEAK Fn14 block
COC(=O)c1c(C)oc2ccc(N(C(=O)c3ccncc3)S(=O)(=O)c3ccc(C)cc3)cc12	3	/	59*	56*
O=C(O)c1cc(NC(=O)c2ccc(Cl)c([N+](=O)[O-])c2)cc(C(=O)O)c1	-1	-9	5	-12
Cc1ccc(C(=O)Nc2ccc(N3CCCCC3)cc2)cc1	/	/	-36	13
CCOC(=O)C(=Cc1ccc(OCc2ccc([N+](=O)[O-])cc2)c(OC)c1)C(=O)OCC	1	/	30	58*
CC1(C)CC(=O)C2=C(C1)NC1=C(C(=O)c3ccccc31)C2c1cccnc1 (stereo not given)	0	-27	15	3
OC1(c2cccc(C(F)(F)F)c2)CCN(c2ncnc3c2[nH]c2ccc(F)cc23)CC1	-3	/	77*	98*
Cc1nn(C)c(C)c1C1Nc2ccccc2C(=O)N1O (stereo not given)	-3	/	-40	-9
COCC(C)n1c(C)cc(C(=O)COC(=O)c2cccn2C)c1C (stereo not given)	/	/	82*	94*
O=C(/C=C/c1ccc([N+](=O)[O-])cc1)Nc1ncc([N+](=O)[O-])s1	0	94*	40	66*
COc1ccc(NC(=O)N(C)C[C@@H]2Oc3ccc(NC(=O)Cc4cn(C)c5ccccc45)cc3CC(=O)N([C@H](C)CO)C[C@H]2C)cc1	/	-9	/	/
CO[C@H]1CN(C)C(=O)c2ccc(NC(=O)Nc3ccccc3F)cc2OC[C@@H](C)NC[C@H]1C	/	-1	/	/
COC(=O)C(=C/C(C)=C/c1cccnc1)C(=O)OC	1	28	42	65*
CN1C(=O)c2cc(NC(=O)c3ccccc3Cl)ccc2OC[C@@H]2O[C@H](CC(=O)O)CC[C@@H]21	/	5	/	/
COc1cccc(CNc2ccc3c(c2)CCC3)c1	6	/	44	51*
Cc1ccc(S(=O)(=O)N(C)C[C@H]2Oc3c(NC(=O)Nc4ccc(C(F)(F)F)cc4)cccc3C(=O)N([C@@H](C)CO)C[C@H]2C)cc1	/	48	/	/
N/C(=N\OC(=O)Cc1ccc(-c2ccccc2)cc1)c1ccccn1	2	/	70*	70*
O=C(C[C@H]1CC[C@H]2[C@@H](COC[C@@H](O)CN2Cc2cccc(Cl)c2)O1)N1CCCCC1	/	11	/	/
Cc1cc(NC(=O)c2ccc(NC(=O)C3CCCO3)cc2)ccc1Br (stereo not given)	-4	-18	29	32
O=[N+]([O-])c1ccc(O)c2ncccc12	3	101*	-15	26
CC(C)C#Cc1cnc2c(c1)C(=O)N([C@@H](C)CO)C[C@@H](C)[C@@H](CN(C)C(=O)Nc1cccc(F)c1)O2	/	13	/	/
CO[C@@H]1CN(C)C(=O)c2cc(NC(=O)NC(C)C)ccc2OC[C@H](C)NC[C@@H]1C	/	-2	/	/
CCOC(=O)COc1ccccc1/C=C\[N+](=O)[O-]	-2	/	87*	104*
O=S(=O)(NC1CC1)c1ccc(Cl)cc1F	0	-10	2	99*
CC(C)CC1NC(=O)c2cccnc2-n2c1nc1cc(F)c(F)cc1c2=O (stereo not given)	/	7	-6	-28
C[C@H]1CN([C@@H](C)CO)C(=O)Cc2cc(NC(=O)C3CCCCC3)ccc2O[C@H]1CN(C)Cc1ccc2c(c1)OCO2	/	2	/	/
SMILES	HSP90 inh	LGR2 inh	TROY signal inh	TWEAK Fn14 block
COc1cc(CC(=O)Nc2nc(-c3ccccc3)c(C(C)=O)s2)cc(OC)c1OC	-6	-1	5	15
Cc1c(C(=O)Oc2cccc3ccccc23)cnn1-c1ccccc1	10	-13	82*	73*
O=C(/C=C/c1ccc(F)cc1)N1CCN(S(=O)(=O)/C=C/c2ccccc2)CC1	-2	17	-1	8
COCCOC(=O)C1=C(C)NC2=C(C(=O)CC(C)(C)C2)C1c1ccc(N(C)C)cc1 (stereo not given)	-1	-13	-4	-11
C[C@@H]1CCCCO[C@H](CN(C)S(C)(=O)=O)[C@H](C)CN([C@@H](C)CO)C(=O)c2cc(NS(C)(=O)=O)ccc2O1	/	-3	/	/
COc1ccccc1S(=O)(=O)N[C@H]1CC[C@@H](CC(=O)N2CCOCC2)O[C@H]1CO	/	-4	/	/
C(/C=C/c1ccccn1)=C\c1ccccc1	/	76*	-6	-5
CCN1C(c2ccccc2)C(C)C(=O)C(C)C1c1ccccc1 (stereo not given)	3	/	/	83*
c1ccc(-c2nnc(NC3=NCCC3)o2)cc1	17*	35	20	53*
